According to PubChem BioAssay (EPA / NIEHS):
Active and inactive are the calls of the source. Rule for the calls: active = hit-call score of the fitted dose curve at least 0.9, where 1 is the maximum; inactive = score below 0.9.

Columns and labels:
[1] = ATG_PBREM_CIS: Attagene CIS-FACTORIAL HepG2 Assay for human Phenobarbital-responsive Enhancer Module (PBREM) (AID 2282955); settings: HepG2 PBREM cis-reporter, Attagene multiplexed transcription; actives raise or lower the signal
Summary of the method: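 Transfected liver-derived HepG2 cells exposed 24 h; PBREM reporter transcript quantified via RT-PCR and capillary electrophoresis, with activity in either direction referenced to DMSO.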

[2] = molecular target: Paired box protein Pax-6 (Homo sapiens) (UniProt P26367); test: ATG_Pax6_CIS: Attagene CIS-FACTORIAL HepG2 Assay for human Paired Box 6 (PAX6) (AID 2282956); settings: HepG2 CIS-FACTORIAL PAX6 reporter transcription, RNA readout; actives raise or lower the signal
Sequence of Paired box protein Pax-6 (Homo sapiens) (P26367 whole entry, looked up): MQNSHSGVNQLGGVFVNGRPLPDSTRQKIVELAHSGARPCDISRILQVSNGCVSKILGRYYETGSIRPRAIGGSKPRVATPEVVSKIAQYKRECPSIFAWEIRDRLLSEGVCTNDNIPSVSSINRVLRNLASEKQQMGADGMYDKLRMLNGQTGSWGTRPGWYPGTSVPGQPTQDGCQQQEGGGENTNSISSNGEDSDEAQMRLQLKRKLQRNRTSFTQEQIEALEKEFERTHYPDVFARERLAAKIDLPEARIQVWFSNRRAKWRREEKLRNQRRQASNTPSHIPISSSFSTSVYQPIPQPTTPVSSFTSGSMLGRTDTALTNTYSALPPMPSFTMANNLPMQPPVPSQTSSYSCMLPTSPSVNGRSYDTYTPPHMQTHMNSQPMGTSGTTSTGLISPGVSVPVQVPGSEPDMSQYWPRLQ
Summary of the method: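 Readout: reporter transcript fluorescence after RT-PCR and capillary electrophoresis. Cells: HepG2, transiently transfected with cis-regulated MRTUs. Exposure 24 h. Gain or loss of signal fitted bidirectionally relative to DMSO.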

[3] = ATG_PXRE_CIS: Attagene CIS-FACTORIAL HepG2 Assay for human Pregnane X Receptor Element (PXRE) (AID 2282957); settings: HepG2 Attagene CIS-FACTORIAL PXRE reporter, mRNA; actives raise or lower the signal
Summary of the method: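 Using HepG2 transfected with multiple reporter transcription units, endogenous factor-driven transcription was scored as reporter mRNA after 24 h exposure.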

[4] = ATG_PPRE_CIS: Attagene CIS-FACTORIAL HepG2 Assay for human Peroxisome Proliferator-activated Response Element (PPRE) (AID 2282958); settings: HepG2 PPRE cis-element reporter, Attagene transcription factor profiling; actives raise or lower the signal
Summary of the method: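 Measured endpoint: PPRE-controlled reporter mRNA, detected by RT-PCR and capillary electrophoresis fluorescence, from transiently transfected HepG2 cells 24 h after dosing. Curves fitted in both directions using DMSO baseline.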

[5] = ATG_RORE_CIS: Attagene CIS-FACTORIAL HepG2 Assay for human RAR-related Orphan Receptor Element (RORE) (AID 2282959); settings: HepG2 Attagene cis-factorial RORE reporter, mRNA; actives raise or lower the signal
Summary of the method: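 Transiently transfected HepG2 reporter cells were treated 24 h. Reporter transcripts were detected by RT-PCR and capillary electrophoresis, with bidirectional fitting against DMSO.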

[6] = ATG_Sox_CIS: Attagene CIS-FACTORIAL HepG2 Assay for human SRY-box transcription factor (SOX) (AID 2282960); settings: HepG2 Attagene cis-factorial SOX reporter, mRNA; actives raise or lower the signal
Summary of the method: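 Gain- or loss-of-signal endpoint, fitted bidirectionally with DMSO as negative control. Based on reporter mRNA from transfected HepG2 cells harvested 24 h post-treatment and quantified via RT-PCR and capillary electrophoresis.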

[7] = molecular target: Transcription factor Sp1 (Homo sapiens) (UniProt P08047); test: ATG_Sp1_CIS: Attagene CIS-FACTORIAL HepG2 Assay for human Specificity Protein 1 (Sp1) (AID 2282961); settings: HepG2 Sp1 cis-reporter transcription, actives raise or lower the signal
Sequence of Transcription factor Sp1 (Homo sapiens) (P08047 whole entry, looked up, the tested form may be a part): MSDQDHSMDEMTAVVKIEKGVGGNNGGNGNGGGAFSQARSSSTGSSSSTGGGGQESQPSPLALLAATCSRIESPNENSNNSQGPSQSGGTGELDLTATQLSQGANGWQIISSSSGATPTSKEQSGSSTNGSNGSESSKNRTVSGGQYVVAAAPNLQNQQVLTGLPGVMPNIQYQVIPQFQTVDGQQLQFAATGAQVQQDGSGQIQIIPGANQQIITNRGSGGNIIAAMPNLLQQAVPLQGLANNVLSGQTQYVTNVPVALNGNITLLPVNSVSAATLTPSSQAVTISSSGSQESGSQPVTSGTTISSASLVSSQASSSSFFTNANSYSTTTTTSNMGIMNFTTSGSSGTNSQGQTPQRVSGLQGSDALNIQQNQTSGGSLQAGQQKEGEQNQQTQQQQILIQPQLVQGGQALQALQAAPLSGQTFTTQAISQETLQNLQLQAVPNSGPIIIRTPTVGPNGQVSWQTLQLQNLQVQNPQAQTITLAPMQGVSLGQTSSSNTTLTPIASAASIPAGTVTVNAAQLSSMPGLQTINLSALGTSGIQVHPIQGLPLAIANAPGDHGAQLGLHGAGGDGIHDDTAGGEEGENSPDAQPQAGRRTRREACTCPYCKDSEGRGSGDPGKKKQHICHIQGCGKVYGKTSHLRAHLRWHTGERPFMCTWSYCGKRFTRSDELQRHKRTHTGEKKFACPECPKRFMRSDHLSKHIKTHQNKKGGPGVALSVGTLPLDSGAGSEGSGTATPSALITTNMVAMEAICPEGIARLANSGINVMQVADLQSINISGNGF
Summary of the method: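 Endpoint reflects endogenous Sp1 transcriptional activity, not an exogenous fusion protein: HepG2 cells with transfected cis-regulated reporters, 24 h dosing, RT-PCR/capillary electrophoresis mRNA read-out, DMSO-normalised bidirectional fit.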

[8] = ATG_SREBP_CIS: Attagene CIS-FACTORIAL HepG2 Assay for human Sterol Regulatory Element Binding (SREBP) (AID 2282962); settings: HepG2 Attagene cis-factorial SREBP reporter, mRNA; actives raise or lower the signal
Summary of the method: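 Readout: fluorescent reporter-transcript peaks resolved by capillary electrophoresis after RT-PCR. Cells were human HepG2 carrying transfected cis-promoter reporter constructs, dosed for 24 h. Gain or loss of signal was fitted against DMSO controls.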

[9] = molecular target: Signal transducer and activator of transcription 3 (Homo sapiens) (UniProt P40763); test: ATG_STAT3_CIS: Attagene CIS-FACTORIAL HepG2 Assay for human Signal Transducer and Activator of Transcription 3 (STAT3) (AID 2282963); settings: HepG2, Attagene cis-factorial STAT3 reporter transcription; actives raise or lower the signal
Sequence of Signal transducer and activator of transcription 3 (Homo sapiens) (P40763 whole entry, looked up): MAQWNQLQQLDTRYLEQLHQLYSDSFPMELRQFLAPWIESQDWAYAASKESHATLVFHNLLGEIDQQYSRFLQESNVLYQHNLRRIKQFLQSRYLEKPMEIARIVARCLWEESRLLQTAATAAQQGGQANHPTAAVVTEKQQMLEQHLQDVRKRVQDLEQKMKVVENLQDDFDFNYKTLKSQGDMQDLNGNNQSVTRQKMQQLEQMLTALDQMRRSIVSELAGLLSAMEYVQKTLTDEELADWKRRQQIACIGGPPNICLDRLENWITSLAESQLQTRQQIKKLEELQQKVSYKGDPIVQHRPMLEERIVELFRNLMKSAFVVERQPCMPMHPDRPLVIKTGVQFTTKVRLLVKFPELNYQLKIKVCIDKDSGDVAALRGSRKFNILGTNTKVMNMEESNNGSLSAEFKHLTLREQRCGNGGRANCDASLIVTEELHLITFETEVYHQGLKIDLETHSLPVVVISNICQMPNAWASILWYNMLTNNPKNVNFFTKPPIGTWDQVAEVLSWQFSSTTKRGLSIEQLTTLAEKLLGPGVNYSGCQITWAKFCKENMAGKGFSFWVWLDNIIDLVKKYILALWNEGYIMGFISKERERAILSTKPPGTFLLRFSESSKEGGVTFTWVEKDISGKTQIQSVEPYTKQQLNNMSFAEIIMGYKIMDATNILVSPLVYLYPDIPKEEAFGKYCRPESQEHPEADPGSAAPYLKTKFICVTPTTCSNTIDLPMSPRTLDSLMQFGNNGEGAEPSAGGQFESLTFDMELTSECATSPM
Summary of the method: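 Uses human liver HepG2 transiently carrying cis-regulated reporter transcription units. Following 24 h dosing, reporter mRNA induction was detected by RT-PCR and capillary electrophoresis, analysed bidirectionally versus DMSO.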

[10] = ATG_TA_CIS: Attagene CIS-FACTORIAL HepG2 Assay for human TA Basal Promoter (AID 2282964); settings: HepG2 Attagene CIS-factorial TA basal promoter reporter; actives raise or lower the signal
Summary of the method: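 Background internal-marker endpoint from a 52-component HepG2 cis-reporter panel. Cells treated 24 h; reporter transcripts quantified via RT-PCR and CE fluorescence against DMSO baseline.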

Measured: AC50

c1ccc(C[P+](c2ccccc2)(c2ccccc2)c2ccccc2)cc1
not listed: [10]
inactive: all other assays above

C=CCOC(=O)CC(C)C
not listed: [10]
inactive: all other assays above

CSc1ccc(O)cc1C
active: [3] 44.3 µM
not listed: [10]
inactive: all other assays above

CC(=O)CCC(C)C
active: [3] 52.9 µM
inactive: all other assays above

CCOC(=O)C1CC(=O)C(=C(O)C2CC2)C(=O)C1 (stereo unspecified)
active: [3] 77.3 µM
inactive: all other assays above

COCCOCCC[Si](C)(O[Si](C)(C)C)O[Si](C)(C)C
active: [1] 8.38 µM | [3] 0.752 µM | [6] 8.52 µM | [7] 9.13 µM | [8] 6.62 µM
inactive: [2] | [4] | [5] | [9]

CN(C)C(C)(C)CO
not listed: [10]
inactive: all other assays above

OCCCCC(F)(F)C(F)(F)C(F)(F)C(F)(F)F
not listed: [10]
inactive: all other assays above

CCCC(=O)OCC(COC(=O)CCC)OC(=O)CCC
active: [3] 0.0935 µM
inactive: all other assays above

CO[Si](CCCOCC1CO1)(OC)OC (stereo unspecified)
not listed: [10]
inactive: all other assays above

C=CC(=O)OCCC(F)(F)C(F)(F)C(F)(F)C(F)(F)F
active: [3] 43.8 µM
not listed: [10]
inactive: all other assays above

FC(F)(F)C(F)(F)C(F)(F)CC1CO1 (stereo unspecified)
inactive: all assays above

O=C(O)C(F)(F)C(F)(F)C(F)(F)C(F)(F)C(F)(F)C(F)(F)C(F)F
active: [3] 27.6 µM | [4] 46.1 µM | [8] 63.5 µM
inactive: all other assays above

NCC(F)(F)C(F)(F)C(F)(F)C(F)(F)C(F)(F)C(F)(F)C(F)(F)C(F)(F)F
not listed: [10]
inactive: all other assays above

CCN(CCO)S(=O)(=O)C(F)(F)C(F)(F)C(F)(F)C(F)(F)C(F)(F)C(F)(F)C(F)(F)C(F)(F)F
active: [3] 9.56 µM
not listed: [10]
inactive: all other assays above

CCc1cccc(C)c1N(C(=O)C(=O)O)C(C)COC (stereo unspecified)
inactive: all assays above

N#CCCOCCC#N
not listed: [10]
inactive: all other assays above

O=C1OC(=O)c2ccc3c4c(ccc1c24)C(=O)OC3=O
not listed: [10]
inactive: all other assays above

CC1=CCC2C(=O)OC(=O)C2C1 (stereo unspecified)
inactive: all assays above

O=C(O)C(F)(F)C(F)(F)C(F)(F)OC(F)(C(F)(F)F)C(F)(F)F
active: [3] 39.8 µM | [4] 45.9 µM
not listed: [10]
inactive: all other assays above

C#CC(O)CCC (stereo unspecified)
not listed: [10]
inactive: all other assays above

OCC(F)(F)C(F)(F)C(F)(F)CO
not listed: [10]
inactive: all other assays above

O=S(=O)(OCC(F)(F)F)C(F)(F)C(F)(F)C(F)(F)C(F)(F)F
not listed: [10]
inactive: all other assays above

CSc1ccc(Cl)cc1
not listed: [10]
inactive: all other assays above

Cc1ccc(O)c(-n2nc3ccccc3n2)c1
active: [3] 12.2 µM | [4] 13.5 µM
not listed: [10]
inactive: all other assays above

CCN(CC)c1ccc2c(c1)Oc1cc(N(CC)CC)ccc1C21OC(=O)c2ccccc21
active: [3] 1.04 µM | [8] 17.6 µM
not listed: [10]
inactive: all other assays above

CCOC(=O)CCC(C)=O
not listed: [10]
inactive: all other assays above

CCOC(OCC)OCC
active: [3] 28 µM
not listed: [10]
inactive: all other assays above

C=CC(=O)OCC(F)(F)C(F)(F)C(F)(F)C(F)(F)C(F)(F)C(F)(F)C(F)(F)C(F)F
active: [3] 38.3 µM | [6] 271 µM
not listed: [10]
inactive: all other assays above

C[Si](C)O[Si](C)C
not listed: [10]
inactive: all other assays above

O=C(O)CCC(F)(F)C(F)(F)C(F)(F)C(F)(F)C(F)(F)C(F)(F)C(F)(F)F
active: [4] 64.4 µM
not listed: [10]
inactive: all other assays above

Cc1cc(C)c(O)c(C(C)(C)C)c1
active: [3] 27.1 µM
not listed: [10]
inactive: all other assays above

CCOCN(C(=O)CS(=O)(=O)O)c1c(C)cccc1CC
active: [3] 42 µM
not listed: [10]
inactive: all other assays above

CC(C)OC(=O)COc1ccc(Cl)cc1Cl
active: [3] 68.8 µM
not listed: [10]
inactive: all other assays above

CCOC(C=C(C)CCC=C(C)C)OCC
active: [3] 31.2 µM | [5] 38.3 µM
not listed: [10]
inactive: all other assays above

O=C1c2c(O)ccc(Nc3ccc(CCO)cc3)c2C(=O)c2c([N+](=O)[O-])ccc(O)c21
active: [1] 38.6 µM | [3] 6.06 µM | [4] 24.1 µM | [5] 4.01 µM
not listed: [10]
inactive: all other assays above

COC(F)(C(F)F)C(F)(F)F (stereo unspecified)
inactive: all assays above

CC(C)(C)c1cc(CCC(=O)NCCCCCCNC(=O)CCc2cc(C(C)(C)C)c(O)c(C(C)(C)C)c2)cc(C(C)(C)C)c1O
active: [3] 0.169 µM
inactive: all other assays above

O=C(Cl)c1ccc(Cl)cc1Cl
active: [3] 27.3 µM
inactive: all other assays above

O=S(=O)(Cl)C(F)(F)C(F)(F)C(F)(F)C(F)(F)C(F)(F)C(F)(F)C(F)(F)C(F)(F)F
active: [3] 28.3 µM | [4] 36.6 µM
inactive: all other assays above

Brc1ccccn1
inactive: all assays above

OCCCCl
inactive: all assays above

COCCC(=O)OC
inactive: all assays above

OCCCc1cccnc1
inactive: all assays above

Cc1ccc([N+](=O)[O-])c(C)c1
inactive: all assays above

CCN=c1cc2oc3cc(NCC)c(C)cc3c(-c3ccccc3C(=O)OCC)c-2cc1C
inactive: [1] | [3] | [5] | [9]
active: [2] 8.69 µM | [4] 17 µM | [6] 15.9 µM | [7] 9.7 µM | [8] 15.5 µM | [10] 11.1 µM

OCC(O)CC(F)(F)C(F)(F)C(F)(F)C(F)(F)C(F)(F)C(F)(F)C(F)(F)C(F)(F)F (stereo unspecified)
inactive: all assays above

O=C(c1ccccc1)c1ccc(O)cc1O
active: [3] 48.6 µM
inactive: all other assays above

NC(=O)C(F)(F)C(F)(F)C(F)(F)F
inactive: all assays above
